Data on 108 sequences can be found in PubChem BioAssay AID1508600 (Functional Genomics Laboratory (NCATS/FGL), 2020).

About 3,700 (7%) of roughly 53,000 sequences were called active. The sample as a whole holds a higher share of actives than the screen did. A number with no mark means an inactive call.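 Rule for the calls: active = gene knockdowns whose robust z-score for IL-1 alpha signal is at least 2 or at most -2, so actives lie on both sides; inactive = the rest.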

This assay in a line: Components of the Cytosolic LPS Sensing Pathway: Gene Identification via Genome-wide siRNA Screen.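 Note: robust z of the log signal after scaling to non-targeting control siRNA wells of the plate.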 Particulars: RAW264.7 macrophages, IL-1a HTRF, actives lie on both sides, screened at 100 nM (by protocol), cells primed 5 h with Pam3CSK4 first. The procedure, abridged:
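Three distinct siRNAs per gene were tested singly at 100 nM in RAW264.7 macrophages. Following Pam3CSK4 priming and 24 hour LipidA transfection, IL-1a secretion was read by HTRF.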
A general note: Time-resolved FRET reads energy transfer from a long-lived donor to a nearby acceptor.
Regarding GGAAUAUGCCCAAGUUUUUTT against Ctnna1, the z-score is 2.86 (active).
The result for GGGAUACUACUUUCUAACATT against Rspo3 reads 1.29.
With GCAUCUUAGGCAUUGCUAGTT against Pcna the figure was -0.156; with GGGAUUCAGUAUAAAACACTT against Nup37, -1.25.
The result for GGAGUAGCUGUUCUAAUUGTT against Scamp5 reads -1.65.
As for GGUUAAGUUCCUCUGGAACTT against Pnliprp2, the z-score is -0.0719.
In the case of GCUUGACGCGAACUUACCATT against Endog, the z-score was 2.35 (active).
The result for CCAUUUACCUCAUAGGACCTT against Crb3 reads -0.239.
In the case of GGUGUUAAGUCACAAAAUGTT against Meis2, the z-score is 1.59.
With CCUACUGGAAAAGAUAAUUTT against Stfa1 the figure was 1.82; with GCUCGAUGUGAACUGCUAGTT against Ankrd9, 2.12 (active).
The result for CCUAUCAGACUGUAAUAAGTT against Kdm2b reads -0.404.
With GGUCUGUGCAAGCAAAUCGTT against Cacng2 the figure was -0.153.
CCUGUUAUGACCGUUCAUGTT against Prpf4: the z-score is 0.551.
The result for GGAAGAUAUUGGUAAAAACTT against Uba1y reads 0.584; that for GGUUAAGAUUCCAGAGCCATT against Prune1, -0.297; that for GGUUAUUGGCACUUUUAGATT against Ect2, 0.0504.
For the sequence GGCGAAGGUGUAGAAUCUCTT against Samd12, the z-score is 2.48 (active).
The result for GGGAAAAAAAAAAAUCACCTT against Syne3 reads -0.254; that for GGGAUCAACAUUUACCGAATT against Ablim1, 0.596; that for GCUUAAGGAUCCAUAAUGUTT against Musk, 0.981.
With GCUGCUUGCUGACCUCCUATT against Olfr522 the figure was 0.358.
Regarding GGACCAUCUCUUUGAUUGGTT against Olfr424, the z-score is -1.12.
The result for CCUUUAUGAAUGAACAGGGTT against Cnot7 reads -0.266; that for GGCAAGCACAAUGAUCAUUTT against Trappc11, -2.36 (active); that for CCACAUGUUUGUCUCAAAATT against Gskip, 1.28.
For GGCAGGAGAUGGUAACUGCTT against Phc2, the z-score was 1.08.
As for AAGGUGCAGAGUUACACGUTT against H2-T10, the z-score is 1.17.
The result for GGAUCAACGAGGUAAAGUCTT against Itga8 reads 0.101; that for GGAAACGAUGACAUUUCAATT against Pnrc2, 0.0147; that for GGACACCAAUCACAUUUGATT against Cngb3, -2.21 (active).
Regarding GGAUUUCAAGGGAAUUUGATT against Wbp4, the z-score is -0.271.
In the case of GCCUUUAUAGUCUUAAGCATT against Ndc1, the z-score is -0.209.
With GGAUUUCCUGUUCUUUCUATT against Prmt5, the z-score was 0.168.
For the sequence CGGUGGAAUUCGUUAGAAGTT against Ireb2, the z-score was -0.183.
Take GGCCCUAUUAGAGAUAAAATT against Robo3: the z-score is -1.2.
As for GCAUGAUCGUGUUUGUUUATT against Srpk2, the z-score is 0.722.
With GGGUUAGGCCAGUUCUGAUTT against Reg3d, the z-score is -2.08 (active).
The result for GGCUUCUUCAGAUCCUAAATT against Olfr554 reads -0.615; that for GGCCUUCUAAAGCUGUGAUTT against 6330403K07Rik, -2.7 (active).
The result for GGUGCUUUGUAAACUGUCUTT against Slc26a11 reads -2.99 (active).
As to CCUGGCUGUAAUCACCAUCTT against Olfr1160, the z-score was 0.953.
As for GGCUUUUGAGAAUUCAUUCTT against Kcna5, the z-score was 2.75 (active).
With “GCAAGAAAAGGUGCUAUCUTT against Med4” the figure was -0.314; with GCAAUAGGCAAUCUGGGAUTT against Olfr52, 0.504; with CCUUGUGAUGUUUAAAGACTT against Abcg1, 0.293.
With GGUCAAGUAACAUGGUUUGTT against Rundc3b the figure was 0.282.
The result for CUAUGUGGUCACAAUAGAGTT against Olfr1360 reads 0.411; that for “GGAAUGUUCCUUCGAGCAGTT against Ccdc28b”, -0.197; that for GGAGCAGUUACAGGAAAUCTT against Cdr2, -2.11 (active).
CCAACCUCCCAUUCUGAAUTT against Ttc22: the z-score is 1.71.
The result for GGAUAGUCAGAAAUGGAAATT against Chmp4c reads -0.43; that for CGAAGGUCUGUUCGAGAACTT against Morn4, 0.668.
In the case of GCUGGUAGCAUUCUUAUCCTT against Xylt2, the z-score was 0.529.
With CCAGUUCAGAGAUUAUCUUTT against Olfr826 the figure was -2.13 (active); with GGAGAUGAUCGACGAAGUATT against Tnnc1, 0.914.
With GCAGAAAAGGUCUACGUGCTT against Azgp1 the figure was 1.8; with GCUAGGAUGUCUGAAAGAGTT against Ccdc178, 0.266.
The result for CCCAGUUAGAAUUGUUAUCTT against Snx16 reads 1.29; that for GGAGAAAGUGAUUGACAUATT against Lpin2, -0.0579.
As for GGACAACAUGAACUGUCAGTT against Snrpd3, the z-score is -2.74 (active).
For the sequence GGUCUGAGUUUUAAACAGUTT against Gmfb, the z-score was 1.13.
For CCGCACAUGCUCUCAAAUATT against Polr3d, the z-score is -1.25.
With CCGUUUUGUCUGAAUUCCCTT against 4930515G01Rik the figure was -2.14 (active).
As to CCGCUUGCUCAUUGUAUCATT against Ruvbl2, the z-score was -0.976.
The result for GGUCUUUGAGGAAAGAGGUTT against Hemk1 reads -1.59; that for GGCAUCUUCCUUUAAAAAGTT against Gar1, -0.708; that for GCGGAAACUCUCGAAAGUGTT against Dhx34, -1.52.
The result for CGAUCUGUGAUUGAACCACTT against Pak1 reads -0.0456.
The result for GGAACUCCACUUUCUUUUUTT against Ripply3 reads 2.27 (active); that for GGCUAUGCAGAUGGUACCUTT against Vil1, 0.871.
On to GGGAAAUGAGUUUCUACCGTT against Ebna1bp2, for which the z-score was -0.891.
The result for GGAGUUUACAGAAAUUAUCTT against Pecam1 reads 0.214.
Take CGUAGCUAAUCCGUAAAAGTT against 1700120K04Rik: the z-score is -1.93.
As to GGCUGUGGUAGAAAAGCUGTT against Hspg2, the z-score is -1.65.
For the sequence GGGACAGUGGACCAUUAUGTT against Rnf8, the z-score was -2.41 (active).
With CCUCAUUUAGAUGUCUUGATT against Ran the figure was -0.0987.
The result for GGACAUUGACACUUCCCUGTT against P2rx5 reads -1.85.
GCUUGGAAGACAUUGACCCTT against Brsk2: the z-score is -0.996.
The result for GGUACAGACCUUUGAAAUATT against Apobec2 reads -0.125; that for GGAGCUCUACAUCAUAGACTT against Lhx1, 0.579; that for GGAAUGAAGUCUGUCUUCGTT against Zdhhc7, 0.648.
In the case of GGUUCCACAGUGGCAAAUGTT against Vmn1r202, the z-score was 0.957.
Consider GGGCCAAAUUUGAAUCCCUTT against Rcan1, for which the z-score was -2.09 (active).
The result for GGUCAAUUCCAUGAUUACGTT against Pgm3 reads 0.538; that for GGGCAUGAGAAAUCCACAGTT against Rhox9, -1.23; that for GGAGGUAAAGAUCAUGUCATT against Ddr1, -1.39.
With GGAUAGUCAUCAACAGAGCTT against Psma7 the figure was -2.42 (active).
As to GGAGAGAAAUUUGACACUCTT against Mgrn1, the z-score was -0.0326.
The result for GGGAUACAGAUUUUGUUUATT against Olfr1261 reads -0.116.
The result for GCUUCCUACAAUUAAUUCATT against Thap12 reads 0.614.
Take GGGAAAGGAUUCAAUUAAGTT against Lratd2: the z-score was 0.0415.
Consider CGAUGCUGACUGAGAUCAUTT against Rad23a, for which the z-score is 1.39.
With GGUUCAAAUGUUCUCCAUATT against 9530080O11Rik the figure was 2.55 (active); with GGUGGAAGACAAGAGGAUATT against Sytl5, -0.474.
The result for GGAAAGAUCACUCUUGCAUTT against Pon1 reads -0.58.
The result for GGUUCAUCUUUCAAAUCUATT against Kpna4 reads -0.676; that for GGAGAUUCAGAAGAUCCUCTT against Isoc2b, 2.49 (active); that for GCGGAUUCAGCUGAUGAUGTT against Sash1, -1.32.
For the sequence GGAGGUGAACCAUAGAGAGTT against Csrnp2, the z-score is 1.12.
Consider GGACCCUUAGGAAAUGUGCTT against S100a10, for which the z-score was -1.13.
With GCAAAGUACCCACCUUUGUTT against Pitpna the figure was 2.06 (active).
With CGGAUUUUGAAGUACACCGTT against Alg8 the figure was 0.207.
The result for GCGUGGAGAACCGUUAAUCTT against Shroom3 reads 0.845; that for GGUAUUGAUGCCAAAUUAATT against Plekha5, 1.38.
Regarding CGGCAAUUUGAGUUGAAAATT against Ppp1r2-ps9, the z-score is -0.571.
Consider GGAGAAGAGCAGAAUAUGCTT against Baz1a, for which the z-score is -1.48.
Regarding GGUAGAUUAUAGCAAAAUGTT against Ik, the z-score was -2.23 (active).
